Source: PubChem (several laboratories)
GDH-TPI counter – GDH-TPI coupling enzyme inhibitors, primary screen, artefact control for M. tuberculosis FBA inhibitor project, biochemical, absorbance, full deck; GDH-TPI coupled enzyme counterscreen, NADH absorbance; inhibition, % at 4.8 µM; hit rate 1.2% among 360,000; AID 588335, 2011
RecA intein inh – Mtb RecA intein splicing inhibitors, primary screen, biochemical, fluorescence, HTS; cell-free RecA intein splicing; Protein RecA (Mycobacterium tuberculosis (strain ATCC 25618 / H37Rv)), P9WHJ3; inhibition, % (concentration not given with the values); AID 2221, 2009; hit rate 0.75% among 290,000; in the data active = inhibition above about 30%
Target sequence (P9WHJ3 whole entry, looked up): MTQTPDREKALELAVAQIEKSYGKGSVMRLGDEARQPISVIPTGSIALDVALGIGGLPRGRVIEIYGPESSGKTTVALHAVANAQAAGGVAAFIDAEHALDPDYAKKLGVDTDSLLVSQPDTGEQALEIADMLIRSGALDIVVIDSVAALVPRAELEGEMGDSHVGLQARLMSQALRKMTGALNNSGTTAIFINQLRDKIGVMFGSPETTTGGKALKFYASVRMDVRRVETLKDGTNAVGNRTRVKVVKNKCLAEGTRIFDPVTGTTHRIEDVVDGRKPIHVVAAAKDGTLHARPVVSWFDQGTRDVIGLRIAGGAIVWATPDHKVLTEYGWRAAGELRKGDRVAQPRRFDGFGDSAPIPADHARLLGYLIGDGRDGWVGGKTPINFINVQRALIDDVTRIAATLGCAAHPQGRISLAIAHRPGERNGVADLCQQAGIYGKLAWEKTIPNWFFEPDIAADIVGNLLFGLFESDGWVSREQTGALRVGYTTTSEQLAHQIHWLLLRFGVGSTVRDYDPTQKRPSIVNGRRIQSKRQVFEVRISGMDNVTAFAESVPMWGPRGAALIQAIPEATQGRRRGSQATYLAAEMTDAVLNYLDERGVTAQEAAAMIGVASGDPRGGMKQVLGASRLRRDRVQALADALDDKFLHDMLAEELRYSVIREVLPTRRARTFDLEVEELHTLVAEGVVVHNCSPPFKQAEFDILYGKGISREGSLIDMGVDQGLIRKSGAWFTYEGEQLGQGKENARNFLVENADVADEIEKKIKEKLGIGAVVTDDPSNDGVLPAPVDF
CCHF vOTU inh-1 – CCHFV vOTU protease inhibitors, primary screen, biochemical, Pep-AMC substrate, fluorescence; Crimean-Congo hemorrhagic fever virus L polyprotein viral ovarian tumor (vOTU) protease …; inhibition, % at 11.5 µM; hit rate 0.55% among 370,000; AID 651958, 2012
Mtb FBA inh – Mtb FBA enzyme inhibitors, primary screen, biochemical, fluorescence, strain H37Rv | inhibition, % at 1 µM | hit rate 2.3% among 360,000 | purified M. tuberculosis FBA, fluorescence read-out | Fructose-bisphosphate aldolase (Mycobacterium tuberculosis (strain ATCC 25618 / H37Rv)), …; in the data active = inhibition above about 27%
Mtb betalactam – beta-lactam sensitization of Mtb H37Rv, H37Rv | AID 434955, 2010 | M. tuberculosis H37Rv growth with meropenem, percent inhibition | inhibition, % at 25 µM | hit rate 0.27% among 330,000; call rule not given here;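 also: growth measured after seven days incubation then overnight dye step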
CCHF vOTU inh-2 – CCHFV vOTU protease inhibitors, confirmation, biochemical, Pep-AMC substrate, fluorescence; hit rate 17% among 1,900; inhibition, % at 11.5 µM; AID 686976, 2013; Recombinant CCHFV vOTU; shares compounds with CCHF vOTU inh-1
Numbers stand for hits; ! = a repeat was not active. Only some compounds are listed: those with a hit (about 4.2% of all), similar ones and a draw of the others. Rule as the data show it, unless noted: active = inhibition above about 30%; inactive = the rest.

`Cc1cc2c(c(=O)n1CCN(C)C)C(c1ccncc1)C(C#N)=C(N)O2` (stereo unspecified) gave GDH-TPI counter inactive, RecA intein inh inactive, CCHF vOTU inh-1 inactive, Mtb FBA inh inactive and Mtb betalactam inactive.
Screening Cc1ccc(CN2CC[C@H]3C=CCc4cccc(c43)C2)cc1 returned GDH-TPI counter inactive, CCHF vOTU inh-1 inactive, Mtb FBA inh inactive and Mtb betalactam inactive.
`COC(=O)[C@]12C[C@H](CC(=O)NCc3ccccc3)C(=O)N(CCc3ccc(OC)c(OC)c3)C1=C[C@H](COCc1ccccc1)O[C@@H]2C` gave CCHF vOTU inh-1 inactive.
Screening O=C(N[C@H](Cc1ccccc1)C(=O)NCc1ccc2c(c1)OCO2)[C@H]1O[C@@H](n2ccc(=O)[nH]c2=O)[C@H](O)[C@@H]1O returned CCHF vOTU inh-1 inactive.
N#Cc1ccc(OC[C@@H](O)CN2CCC(C(O)(c3ccccc3)c3ccccc3)CC2)cc1 was read as CCHF vOTU inh-1 inactive.
`CN(CCc1ccccn1)C(=O)[C@@H](Cc1ccccc1)NC(=O)[C@H]1O[C@@H](n2ccc(=O)[nH]c2=O)[C@H](O)[C@@H]1O` gave CCHF vOTU inh-1 inactive.
Screening C=CC[C@@H](CC(=O)N[C@@H](CO)Cc1ccccc1)C(=O)N[C@H](COC(=O)[C@@H](CC=C)CC(=O)OC(C)(C)C)Cc1ccccc1 returned GDH-TPI counter inactive, CCHF vOTU inh-1 39, Mtb FBA inh inactive, Mtb betalactam inactive and CCHF vOTU inh-2 inactive.
For CCc1ccccc1NC(=O)C1CCC(=O)N(c2ccc(OC)cc2)C1c1ccc(OC)cc1 (stereo unspecified) the results were CCHF vOTU inh-1 inactive.
COc1cccc(-c2nnc(SCC(=O)Nc3ccc(OCc4ccccc4)cc3)n2Cc2ccco2)c1 was read as CCHF vOTU inh-1 inactive.
For COC1=C(Nc2ccc(OC)cc2)C(=O)c2ccccc2C1=O the results were GDH-TPI counter inactive, RecA intein inh inactive, CCHF vOTU inh-1 59.5, Mtb FBA inh inactive, Mtb betalactam inactive and CCHF vOTU inh-2 inactive.
COC(=O)N1C[C@H](OC(=S)Nc2ccc(OC)cc2OC)[C@H]2C[C@@H]1c1ccccc1O2 was read as CCHF vOTU inh-1 inactive.
Cn1ccsc1=NC(=O)c1ccc(Cl)cc1 was read as GDH-TPI counter inactive, RecA intein inh inactive, CCHF vOTU inh-1 inactive, Mtb FBA inh inactive and Mtb betalactam inactive.
CCOc1cc(/C=C2\C(=O)NC(=O)N(C)C2=O)cc([N+](=O)[O-])c1O was read as GDH-TPI counter inactive, RecA intein inh inactive, CCHF vOTU inh-1 inactive, Mtb FBA inh inactive and Mtb betalactam inactive.
For CCCN(CCC)c1nc2ccccc2nc1C(C#N)C(=O)OCCOC (stereo unspecified) the results were GDH-TPI counter inactive, RecA intein inh inactive, CCHF vOTU inh-1 inactive, Mtb FBA inh inactive and Mtb betalactam inactive.
N#CC(C#N)=Cc1ccc(N2CCOCC2)cc1 was read as GDH-TPI counter 41, RecA intein inh inactive, CCHF vOTU inh-1 30, Mtb FBA inh inactive, Mtb betalactam inactive and CCHF vOTU inh-2 inactive.
For CCCCCC(=O)N1C[C@H](n2cc(-c3ccc(F)cc3)nn2)[C@@H](O)C[C@@H]1c1ccc(Cl)cc1 the results were GDH-TPI counter inactive, CCHF vOTU inh-1 inactive and Mtb FBA inh inactive.
Screening C[C@H]1C2CC(OC(=O)Nc3ccc4c(c3)OCO4)C(C2)[C@H]2CCCCN21 (stereo partly specified) returned CCHF vOTU inh-1 inactive.
Screening CC(=O)N(C)c1ccc(OCC(O)Cn2c3ccc(Cl)cc3c3cc(Cl)ccc32)cc1 (stereo unspecified) returned GDH-TPI counter inactive, RecA intein inh inactive, CCHF vOTU inh-1 31, Mtb FBA inh inactive, Mtb betalactam inactive and CCHF vOTU inh-2 inactive.
For CCOC(=O)c1c(NC(=O)c2c(N)n(CCCOC)c3nc4ccccc4nc23)sc2c1CCCC2 the results were GDH-TPI counter inactive, RecA intein inh inactive, CCHF vOTU inh-1 inactive, Mtb FBA inh inactive and Mtb betalactam inactive.
Cn1c(-c2ccc3nc(N)sc3c2)nc2cc(N)ccc21 was read as GDH-TPI counter inactive, RecA intein inh inactive, CCHF vOTU inh-1 34, Mtb FBA inh inactive, Mtb betalactam inactive and CCHF vOTU inh-2 inactive.
`Cc1cc2cc(CN(Cc3ccco3)C(=S)NCC3CCCO3)c(=O)[nH]c2cc1C` (stereo unspecified) gave GDH-TPI counter inactive, RecA intein inh inactive, CCHF vOTU inh-1 31, Mtb FBA inh inactive, Mtb betalactam inactive and CCHF vOTU inh-2 inactive.
For CCOC(=O)C1(CCCc2ccccc2)CCN(C(=O)CSC)CC1 the results were GDH-TPI counter inactive, RecA intein inh inactive, CCHF vOTU inh-1 inactive, Mtb FBA inh inactive and Mtb betalactam inactive.
`O=C1C=C(O)c2cccc(O)c2C1=O` gave GDH-TPI counter inactive, CCHF vOTU inh-1 94.2, Mtb FBA inh inactive, Mtb betalactam inactive and CCHF vOTU inh-2 inactive.
`CN(C)CCOc1ccc(C(C)(C)c2ccccc2)cc1` gave GDH-TPI counter inactive, RecA intein inh inactive, CCHF vOTU inh-1 inactive, Mtb FBA inh inactive and Mtb betalactam inactive.
Screening CCOc1cccc(CNc2ccc(O)cc2)c1OCc1ccc(Cl)cc1 returned GDH-TPI counter inactive, RecA intein inh inactive, CCHF vOTU inh-1 31, Mtb FBA inh inactive, Mtb betalactam inactive and CCHF vOTU inh-2 inactive.
For COC(=O)N1C[C@H](Oc2ncccn2)[C@H]2C[C@@H]1c1ccccc1O2 the results were CCHF vOTU inh-1 inactive.
O=C(CSCc1ccc(Cl)cc1)Nc1ccc(-c2nnc(-c3ccccc3)o2)cc1 was read as GDH-TPI counter inactive, RecA intein inh inactive, CCHF vOTU inh-1 32, Mtb FBA inh inactive, Mtb betalactam inactive and CCHF vOTU inh-2 inactive.
Screening CCN(CC)c1ccc(N=Cc2c(O)n(-c3ccccc3)c(=O)[nH]c2=O)cc1 returned GDH-TPI counter inactive, RecA intein inh inactive, CCHF vOTU inh-1 30, Mtb FBA inh inactive, Mtb betalactam inactive and CCHF vOTU inh-2 inactive.
O=C(Cc1ccccc1)NCC(=O)N1CCN(c2ccccc2)CC1 was read as GDH-TPI counter inactive, RecA intein inh inactive, CCHF vOTU inh-1 inactive, Mtb FBA inh inactive and Mtb betalactam inactive.
Screening Cc1ccc(S(=O)(=O)CCC(=O)NCCN2C(=O)S/C(=C\c3ccccc3)C2=O)cc1 returned GDH-TPI counter inactive, RecA intein inh inactive, CCHF vOTU inh-1 40, Mtb FBA inh inactive, Mtb betalactam inactive and CCHF vOTU inh-2 inactive.
C=CCCC(=O)N1CCC(C(=O)NC2CCCc3ccccc32)CC1 (stereo unspecified) was read as CCHF vOTU inh-1 inactive.
